These results are taken from PubChem BioAssay AID463173 (ICCB-Longwood Screening Facility, Harvard Medical School, 2010).

The campaign covered roughly 52,000 compounds. About 1,700 (3.3%) were called active. Rule as the data show it: active = survival mostly below about 52% (no sharp cut-off); inactive = mostly above about 56%. Many of the other results were omitted from the sample, so actives are more common in it than they were.

The subject of the assay is Wild type. Nature of the assay: growth inhibition of S. aureus wild type versus tarO mutant, primary screen, teichoic acid synthesis inhibitors, RN4220, OD600 (AID 463173). As to conditions: S. aureus RN4220 wild type/DeltatarO growth, OD600, 18 h, stronger effect = lower value, screened at 18.75 µg/mL (by protocol).
As to `COc1ccc(OC)c(S(=O)(=O)N2CC=C(c3c(C)n(CC(=O)N4CCCC4)c4ccccc34)CC2)c1`, the survival is 83% (inactive).
Then `O=C1CCCc2c1cc(C(=O)Nc1ccc(Cl)cn1)c(=O)n2-c1ccccc1`, with 110% (inactive); and `Cc1ccc2nc(SCc3nc(-c4ccc(Cl)cc4)no3)[nH]c2c1`, with -4% (active).
Consider `Cc1ccc(CNCc2c(C(=O)O)n(Cc3ccccc3C)c3cc(C)ccc23)cc1`, for which the survival is 63% (inactive).
As to `Oc1ccc(NCc2ccc(OCc3ccccc3)cc2)cc1`, the survival was 87% (inactive).
The result for `COc1cc(/C=C(\C#N)c2nc3ccccc3[nH]2)ccc1OCc1cccc(C(F)(F)F)c1` reads 66% (inactive).
For `Cc1cc(Br)ccc1NC(=O)CN1C(=O)c2cccnc2Sc2ccccc21`, the survival was 85% (inactive).
The result for `CC1=C(C(=O)OCc2ccc(C)cc2)C(c2ccccc2F)CC(=O)N1` (stereo not given) reads 115% (inactive); that for `Cc1cccc(OCC(=O)Nc2ccc(Cl)c(-c3nc4ncccc4o3)c2)c1C`, 38% (inactive); that for `N#C/C(=C\c1ccc(-c2ccccc2C(=O)O)o1)c1nc2ccccc2[nH]1`, 84% (inactive).
For `CCCn1c(N2CCN(C(=O)Nc3ccc(OC)cc3)CC2)nc2ccccc21`, the survival is 94% (inactive).
Turning to `CCN(CC)CCCNC(=O)c1ccc2c(c1)sc1nc(-c3ccc(C)cc3)cn12`, the survival was 8% (active).
Consider `CCCn1c2ccccc2c2cnn(CC(=O)NCCCOC(C)C)c(=O)c21`, for which the survival is -6% (active).
As to `Cc1ccc(CSc2oc(-c3cccs3)nc2S(=O)(=O)c2ccc(C)cc2)cc1`, the survival was 128% (inactive).
The result for `CCCN1CCN(CCCNC(=O)c2ccc3c(c2)sc2nc(-c4ccc(OCC)cc4)cn23)CC1` reads 36% (inactive).
With `Cc1ccccc1CN1CCc2nc(N3CCN(c4ncccn4)CC3)ncc2C1`, the survival was 75% (inactive).
With `COc1ccccc1C(=O)Nc1ccccc1C(=O)OCc1cc(=O)n2c(C)csc2n1`, the survival was 131% (inactive).
The result for `COc1ccc(-c2nc3nc(C)cc(N4CCN(c5cccc(C(F)(F)F)c5)CC4)n3n2)cc1` reads 88% (inactive).
Then `CCC(CC)C(=O)Nc1cc(-c2cccc(C)c2)nn1-c1ccccc1`, with 69% (inactive).
Consider `O=C(NCc1ccc(Cl)cc1)C(=O)NCC(c1ccco1)S(=O)(=O)c1cccs1` (stereo not given), for which the survival was 76% (inactive).
Turning to `CCSc1nc2sc3c(c2c(=O)n1-c1ccc(C)cc1)CCCC3`, the survival was 0% (active).
`COc1cc(OC)c(NC(=O)c2cc3c(s2)-c2ccc(Cl)cc2SC3)cc1Cl`: the survival is 96% (inactive).
For `O=C(CCn1cnc2onc(-c3ccc(F)cc3)c2c1=O)N1CCN(c2ccccc2)CC1`, the survival was 75% (inactive).
`O=C(Nc1cccnc1Cl)c1cc(-c2ccc(Cl)cc2)on1`: the survival is 83% (inactive).
The result for `COc1ccc(-c2nc3ccccc3o2)cc1NC(=O)c1ccc(-c2ccc(C)c(Cl)c2)o1` reads 73% (inactive); that for `O=C(O)c1ccc(-c2ccc(/C=N/N3C(=O)C4C(C3=O)C3C=CC4C34CC4)o2)cc1` (stereo not given), 110% (inactive).
Then `COc1cccc(Cn2c(CNS(=O)(=O)c3ccc(F)c(Cl)c3)nc3cccnc32)c1`, with 159% (inactive); and `O=C(O)CC1=C(c2cccs2)CCC1=O`, with 105% (inactive); and `COc1ccc(C2c3c(-c4c(C)cc(C)cc4O)n[nH]c3C(=O)N2Cc2ccco2)cc1` (stereo not given), with 15% (inactive).
As to `COc1cc2c(cc1OC)n(CC(=O)c1ccc(C)cc1C)c(=O)n1nc(CCn3nc(C)cc3C)nc21`, the survival is 74% (inactive).
`COc1cccc(NC(=O)C2=C(C)C(=O)OC23CCN(C(C)=O)CC3)c1`: the survival was 79% (inactive).
Turning to `Cc1cc(OCC(=O)NC(Cc2c[nH]c3ccccc23)C(=O)O)ccc1Cl` (stereo not given), the survival was 69% (inactive).
With `COc1cc2ncc(C(=O)c3ccc(C)cc3)c(N3CCCCC3)c2cc1OC`, the survival is 2% (active).
The result for `CCOc1ccc(NC(=O)CSc2ncc3c(n2)-c2ccccc2N(Cc2ccccc2C)S3(=O)=O)cc1` reads 63% (inactive); that for `COc1cccc(C(=O)N2CC(C)OC(C)C2)c1` (stereo not given), 107% (inactive); that for `COc1ccc(-n2cc(-c3ccccc3)nc2SCC(=O)Nc2ccccc2)cc1Cl`, 71% (inactive).
The result for `O=C(NCC(c1ccco1)S(=O)(=O)c1cccs1)c1ccc(F)c(F)c1` (stereo not given) reads 78% (inactive).
As to `CCc1nn2c(=O)cc(COC(=O)c3cccc(NC(=O)COc4ccccc4F)c3)nc2s1`, the survival was 124% (inactive).
For the molecule `CCOC(=O)c1cnc2c(ccc3ccccc32)c1Nc1ccc(N(C)C)cc1`, the survival is 0% (active).
For `Cc1cccc(/C=N/NC(=O)c2ccccn2)c1O`, the survival is 18% (inactive).
For the molecule `CC1CCc2c(sc3nnn(Cc4ccccc4)c(=O)c23)C1` (stereo not given), the survival was 0% (active).
`CCc1ccccc1NC(=O)c1noc2c1CC(C(C)(C)C)CC2` (stereo not given): the survival was -11% (active).
As for `CCn1cc(C(=O)N2CCN(c3cc(C)ccc3C)CC2)c(=O)c2cc(S(=O)(=O)N3CCOCC3)ccc21`, the survival is 81% (inactive).
As for `COc1cc2c(cc1NS(=O)(=O)c1cccc(C#N)c1)n(C)c(=O)n2C`, the survival was 76% (inactive).
As for `CCOc1ccc(CCNC(=O)c2nn(-c3ccc(OC)c(Cl)c3)c(=O)c3c2c2ccccc2n3C)cc1OCC`, the survival is 88% (inactive).
Then `CCOc1ccc(OCC)c(NC(=O)c2cnc3c(-c4ccccc4)c(C)nn3c2C)c1`, with 63% (inactive).
For the molecule `CCn1c(=O)cc(OCC(=O)N(C)c2ccc(OC)cc2)c2ccccc21`, the survival was 78% (inactive).
As for `Cc1cccc(N2CCN(S(=O)(=O)c3cn(C)c(C)n3)CC2)c1C`, the survival was -3% (active).
As to `Cc1ccc(C(=O)N(c2ccc(C)cc2)S(=O)(=O)c2ccc(Cl)cc2)cc1`, the survival was 73% (inactive).
`CCc1ccccc1NC(=O)Cn1nnc(C(=O)NCc2cccs2)c1N`: the survival is 96% (inactive).
The result for `CN(C)c1ccc(C(CNS(=O)(=O)c2ccc(F)cc2)N2CCc3ccccc32)cc1` (stereo not given) reads 0% (active).
Then `O=C(Cn1ccc2cc(S(=O)(=O)N3CCCCC3)ccc21)NCCc1ccccc1Cl`, with -6% (active); and `CCn1ccc2c(OCC(=O)Nc3ccc(C(C)=O)cc3)cccc2c1=O`, with 53% (inactive); and `COc1ccc(NCc2nc3ccccc3n2CCOc2ccc(C)cc2)cc1`, with -18% (active).
On to `COc1cc(CNCCSc2nnnn2C)ccc1OCc1ccc(Cl)cc1Cl`, for which the survival is 0% (active).
Take `CC1CCN(C(=O)c2cc(-c3ccc(Cl)cc3)on2)CC1`: the survival was 85% (inactive).
Turning to `Cc1cccc(OC(=O)c2cc(-c3ccc(Cl)cc3)on2)c1C`, the survival is 116% (inactive).
On to `Cc1c(C(=O)Nc2ccc(F)c(F)c2)oc2ccc(S(=O)(=O)N(C)C3CCCCC3)cc12`, for which the survival was 74% (inactive).
With `COc1cccc(CNC(=O)c2c(C)nn(-c3cccc(C)c3)c2-n2cccc2)c1`, the survival is 71% (inactive).
Then `Cc1cccc(Cn2c(SCc3ccc(C(=O)NCc4ccccc4F)cc3)nc3ccncc32)c1`, with 80% (inactive).
Regarding `CC(=O)N1CCC(N(Cc2ccc(C)o2)C(=O)Nc2ccccc2F)CC1`, the survival is 85% (inactive).
The result for `Clc1ccc(OCc2nc3ccccc3n2Cc2ccccc2)c(Cl)c1` reads 7% (active); that for `COC(=O)c1ccc(C2Nc3c(C)cccc3-c3cc(C)nn32)cc1` (stereo not given), -4% (active); that for `O=c1c(=O)n(-c2ccccc2)ccn1Cc1cccc(C(F)(F)F)c1`, 108% (inactive).
Take `Cc1ccc(C)c(Cn2c(C(C)NC(=O)c3ccc(F)cc3)nc3ccccc32)c1` (stereo not given): the survival is 83% (inactive).
Regarding `COC(=O)c1ccc(CSc2nc3c([nH]c4ccccc43)c(=O)n2-c2ccc(Cl)cc2)o1`, the survival was 121% (inactive).
As for `COc1ccc(NS(=O)(=O)c2ccc3[nH]c4c(c3c2)CCCC4)c(OC)c1`, the survival was 99% (inactive).
Consider `CCCOc1ccc(OC(=O)c2sc3ncn(Cc4cccc(F)c4)c(=O)c3c2C)cc1`, for which the survival was 56% (inactive).
As to `Cc1nc2c(C(=O)NCCc3ccccc3)c[nH]n2c(=O)c1Cc1ccccc1F`, the survival is -15% (active).
Consider `CSc1ncc(C(=O)Nc2ccc(F)cc2F)c(-c2ccccc2)n1`, for which the survival was 73% (inactive).
Then `O=C(c1cccs1)N1CCCc2ccccc21`, with 124% (inactive); and `COc1cc(Cl)c(C)cc1NC(=O)CNC(=O)Cn1ccc2ccccc2c1=O`, with 65% (inactive).
As for `COc1cccc(C(=O)N2c3ccc(C)cc3C(C)(c3ccccc3)CC2(C)C)c1` (stereo not given), the survival was -2% (active).
As to `CCOC(=O)c1ccccc1NC(=O)Cn1c(=O)n(CCC(=O)N2CCc3ccccc3C2)c(=O)c2ccccc21`, the survival is 88% (inactive).
Consider `Cc1cccc(CNC(=O)C2CCC(CNS(=O)(=O)c3ccc4c(c3)CCCC(=O)N4)CC2)c1` (stereo not given), for which the survival is 65% (inactive).
Regarding `O=C(NCCc1ccccc1)c1cc(-c2ccc(Cl)cc2)on1`, the survival is 101% (inactive).
On to `COc1ccccc1Cc1nc2ccccc2nc1SCC(=O)N1CCc2ccccc21`, for which the survival was 49% (inactive).
The result for `CCOc1ccc(-c2nnc(Nc3ccc(S(N)(=O)=O)cc3)c3ccccc23)cc1` reads 88% (inactive); that for `COC(=O)c1cc(NC(=O)[C@H](CCS(C)(=O)=O)N2Cc3ccccc3C2=O)cc(C(=O)OC)c1`, 87% (inactive); that for `CSc1cccc(Nc2cc(C(=O)NCCCN(Cc3ccccc3)C(C)C)c3ccccc3n2)c1`, 75% (inactive).
With `Cc1nc(SCC(N)=O)c2c3c(sc2n1)CCCC3`, the survival is 90% (inactive).
Take `O=C(/C=C/c1cn(CC(O)CN2CCCCCC2)c2ccccc12)c1ccccc1` (stereo not given): the survival was 67% (inactive).
With `COc1ccccc1-c1nc(S(=O)(=O)c2ccccc2)c(N2CCC(C)CC2)o1`, the survival was -5% (active).
Then `Cc1c(C(=O)N2CCCC2)oc2c1-c1nn(CC(=O)NCc3cccc(F)c3)cc1CC2`, with 85% (inactive).
With `CCOC(=O)c1cnc2nc(NCc3cccc(Br)c3)[nH]n2c1=O`, the survival is 98% (inactive).
On to `Cc1ccc(-n2nc(CO)c(C(=O)NCCC(C)C)n2)cc1C`, for which the survival was 116% (inactive).
The result for `CSc1cccc(Nc2cc(C(=O)NCCc3ccc(Cl)cc3)c3ccccc3n2)c1` reads 120% (inactive); that for `COc1cc(NC(=O)c2c(C)nn(-c3ccc(F)cc3)c2-n2cccc2)cc(OC)c1`, 70% (inactive); that for `CCOC(=O)C1CCN(C(c2ccccc2OC)c2c(O)cc(C)n(CCOC)c2=O)CC1` (stereo not given), 70% (inactive).
In the case of `CC(C)CCOc1ccc(C2N=C(N)Nc3nc4ccccc4n32)cc1` (stereo not given), the survival is -15% (active).
As to `Cc1ccc(-n2ncc(C(=O)NCc3ccco3)c2C2CCN(C(=O)OC(C)(C)C)CC2)cc1C`, the survival is 72% (inactive).
Regarding `COc1cccc(NC(=O)N(Cc2c[nH]c3ccccc23)C2CCCCCC2)c1`, the survival is 63% (inactive).
For `Cc1nc2cccnc2n1C1CCN(C(=O)Nc2ccccc2C(F)(F)F)CC1`, the survival is 72% (inactive).
In the case of `Cc1ccc(C)c(OCc2nc3ccccc3n2C)c1`, the survival was 85% (inactive).
As for `O=C(NCCc1ccc(F)cc1)C(=O)NCC(c1ccco1)S(=O)(=O)c1cccs1` (stereo not given), the survival is 53% (inactive).
